Reference: PubChem BioAssay
Inconclusive results are not listed. Active and inactive are the calls of the source. No cut-off is given here; in the data, nearly all actives have AC50 up to about 23 µM.

Experiment: viability loss in pontine glioma line – cell-based, SU-DIPG-XIII, MIPE5.0, CellTiter-Glo, qHTS, dose response (AID 1347064);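 for AC50: cells exposed to compound for 48 hours before the viability read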
Settings: CellTiter-Glo ATP luminescence

Row | SMILES | AC50 | outcome
1 | Nc1nc(=S)c2[nH]cnc2[nH]1 | 2.35 µM (active) | –
2 | O=c1c(-c2ccc(O)cc2)coc2cc(O)cc(O)c12 | – | inactive
3 | CC1(C)NC(=O)N(c2ccc([N+](=O)[O-])c(C(F)(F)F)c2)C1=O | – | inactive
4 | C1CCC(C(CC2CCCCN2)C2CCCCC2)CC1 (configuration not stated) | 11.8 µM (active) | –
5 | Cc1oncc1C(=O)Nc1ccc(C(F)(F)F)cc1 | – | inactive
6 | CCCOc1ccc2nc(NC(=O)OC)[nH]c2c1 | 0.661 µM (active) | –
7 | Cc1cc(C2CCCCC2)n(O)c(=O)c1 | 4.17 µM (active) | –
